Results from the supplement of paper PMC7156485.
± gives the standard deviation of the averaged measurements.

Columns and labels:
Conditions in all cases: concentration: 10 µM; 24 h
[1] = tested on: HCC1569; assay: cell number relative to DMSO (% of DMSO); higher = more cells (less growth inhibition / toxicity)
In short: (§1)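 HCC1569 and TDF cells (800 per well, 384-well plates, RPMI with 10% FBS) were treated with compounds at 10 µM for 24 h at 37 °C, in triplicate. Cells were fixed in 3.7% formaldehyde and stained with a rabbit anti-H1.0 antibody, an AlexaFluor 647 secondary and DAPI; six fields per well were imaged at ×10. H1.0 nuclear intensity or cell number is expressed as percent of the plate DMSO control, taking the median of replicates. HCC1569 values were smoothed for positional effects.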

[2] = tested on: TDF; assay: as above
In short: as §1

[3] = tested on: TDF; assay: H1.0 immunofluorescence intensity relative to DMSO (% of DMSO); higher = stronger H1.0 induction, active = 120 or more
In short: as §1

[4] = tested on: HCC1569; assay: H1.0 immunofluorescence intensity relative to DMSO (% of DMSO); higher = stronger H1.0 induction, active = 140 or more
In short: as §1
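For H1.0 immunofluorescence intensity relative to DMSO in this document: TDF is a line of transformed human dermal fibroblasts of mesenchymal origin.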
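For cell number relative to DMSO in this document: TDF denotes transformed human dermal fibroblasts of mesenchymal origin.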

Compound	cell number [1]	cell number [2]	H1.0 immunofluorescence intensity [3]	H1.0 immunofluorescence intensity [4]
O=C(O)CCCC=CCC1C(O)CC(O)C1C=CC(O)COc1cccc(Cl)c1.[Na] (stereo unspecified)	99.8	98.7	96.8 (inactive)	92.6 (inactive)
COc1ccc2cc(C(C)C(=O)[O-])ccc2c1.[Na+] (single isomer, unassigned; (-)) [(-)-Naproxen sodium]	105	93.1	96.1 (inactive)	102 (inactive)
NC(=O)c1ncn(C2OC(CO)C(O)C2O)c1O (stereo unspecified) [Mizoribine]	101	99.2	91.2 (inactive)	89.3 (inactive)
Nc1nc(=O)c2ncn(COC(CO)CO)c2[nH]1 [Ganciclovir]	105 ± 4	99.6 ± 5.2	95.2 (inactive)	99.6 (inactive)
CC(NCCc1ccc(O)cc1)C(O)c1ccc(O)cc1.Cl (stereo unspecified) [Ritodrine hydrochloride]	107	113	101 (inactive)	91.5 (inactive)
NC(=O)c1ccc(-c2nc(-c3ccc4c(c3)OCCO4)c(-c3ccccn3)[nH]2)cc1	97.4	108	94.2 (inactive)	122 (inactive)
Cl.O[C@H](c1cc(C(F)(F)F)nc2c(C(F)(F)F)cccc12)[C@@H]1CCCCN1	52	56.7	131 (active)	170 (active)
Cn1c(=O)[nH]c2ncn(C)c2c1=O [1,7-Dimethylxanthine]	102	98.9	88 (inactive)	85.7 (inactive)
CCC1C(=O)OCC1Cc1cncn1C.Cl (single isomer, unassigned; (+)) [(+)-Pilocarpine hydrochloride]	97.7	93.1	102 (inactive)	101 (inactive)
